According to PubChem BioAssay (Tox21):
Values joined by “and” are separate entries in the source; they are usually repeats but may differ in a detail not shown here. Identical values can stand only once. Values without a mark were called inactive. Results filed as inconclusive are left out. Where a call stands in place of a potency, no number is given. Active and inactive are the calls of the source. Unless noted, the call rests on the fitted dose curve; in most records, active means well fitted curve in the direction sought with a large enough effect in the repeat runs; inconclusive means weak or mixed curves; inactive means no such curve, though single readings can be large; an effect the other way counts as inactive or inconclusive.

Experiments:
[1] = target: Thyrotropin-releasing hormone receptor (Homo sapiens) (UniProt P34981); assay: qHTS assay to identify small molecule agonists of the thyrotropin-releasing hormone receptor (TRHR) signaling pathway (AID 1346891; calls by dose curve;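 on activation: HEK293 cells expressing TRHR with calcium dye readout; series mostly up to about 58 µM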)
Summary of the method: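 Cells: TRHR-Hek293, seeded and incubated 18 h. Dye loading: 2 h at 37 °C. Compound added from DMSO stock by pin tool. Read-out: kinetic calcium fluorescence over 3 min.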

[2] = Human pregnane X receptor (PXR) small molecule agonists, qHTS cell viability counter screen (AID 1346977); further: nearly all actives have a fitted effect of over 50% in size
Summary of the method: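 Cytotoxicity counter screen run in the same wells as the PXR luciferase assay, using PXR-Luc HepG2 cells in charcoal-stripped serum medium. Viability: CellTiter-Fluor fluorescence after 24hr compound treatment.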

[3] = Caspase-3/7 induction in HepG2 cells by small molecules, qHTS assay (AID 1346978); further: nearly all actives have a fitted effect of over 15% in size
Summary of the method: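 Caspase-3/7 induction was measured by Caspase-Glo 3/7 luminescence (30 min, room temperature) after a 17 hr compound exposure of wild-type HepG2 cells seeded at 2,000 per well and pre-incubated 5 hr.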

[4] = Caspase-3/7 induction in CHO-K1 cells by small molecules, qHTS cell viability counter screen (AID 1346979); further: nearly all actives have a fitted effect of over 35% in size
Summary of the method: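 Cytotoxicity counter screen run in parallel with the caspase-3/7 assay: CHO-K1 cells, 16hr compound treatment at 37C, then CellTiter-Fluor for 1hr before fluorescence reading.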

[5] = Caspase-3/7 induction in CHO-K1 cells by small molecules, qHTS assay (AID 1346980); further: nearly all actives have a fitted effect of over 15% in size
Summary of the method: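 Luminescent Caspase-Glo 3/7 read (30min, room temperature) quantified apoptosis induction. Cells were wild-type CHO-K1, treated with compound for 17hr at 37 C and 5% CO2.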

[6] = Caspase-3/7 induction in HepG2 cells by small molecules, qHTS cell viability counter screen (AID 1346981); further: nearly all actives have a fitted effect of over 30% in size
Summary of the method: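 Wild-type HepG2 cells (2,000/well) were allowed to settle for 5 hr at 37 C, 5% CO2, then dosed with compounds in DMSO by pin transfer. After 16 hr at 37 C, CellTiter-Fluor was added and fluorescence read 1 hr later.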

[7] = target: Nuclear receptor subfamily 1 group I member 2 (Homo sapiens) (UniProt O75469); assay: Human pregnane X receptor (PXR) small molecule agonists, qHTS assay (AID 1346982); further: nearly all actives have a fitted effect of over 35% in size
Summary of the method: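 PXR-Luc HepG2 cells (CYP3A4 promoter-driven luciferase) were seeded in medium with 5% charcoal-stripped FBS, left 5 hr at 37 C, then exposed to compounds in DMSO for 24 hr. Luminescence was read after ONE-Glo addition.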

[8] = target: Nuclear receptor subfamily 1 group I member 2 (Rattus norvegicus) (UniProt Q9R1A7); assay: Rat pregnane X receptor (rPXR) activation by small molecules, qHTS assay (AID 1346983); conditions: rPXR luciferase reporter cells, One-Glo luminescence, 24 h; max activation: hits give high values; further: nearly all actives have a fitted effect of over 20% in size
Summary of the method: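 Luminescent readout (One-Glo luciferase, 30 min room temperature) followed 24 hr compound treatment at 37 C of rPXR cells plated 2,000 per well and preincubated 5hr; qHTS format with compounds delivered in DMSO.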

[9] = target: Nuclear receptor subfamily 1 group I member 2 (Homo sapiens) (UniProt O75469); assay: CYP3A4 induction through human pregnane X receptor (PXR) by small molecules, qHTS assay (AID 1346984); further: nearly all actives have a fitted effect of over 40% in size
Summary of the method: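 DPX-2 cells (HepG2 co-transfected with PXR and CYP3A4 promoter-luciferase) treated with compounds 24 h at 37C; luciferin-IPA CYP3A4 substrate 3uM final added for 3 h, then One-Glo; luminescence read. qHTS format.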

[10] = target: Nuclear receptor subfamily 1 group I member 2 (Homo sapiens) (UniProt O75469); assay: Human pregnane X receptor (PXR) activation by small molecules, qHTS assay (AID 1346985); further: nearly all actives have a fitted effect of over 40% in size
Summary of the method: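 DPX-2 cells (HepG2 co-transfected with a PXR response element and a CYP3A4-promoter luciferase construct) were seeded at 2,000 per well, rested 5 hr at 37C, then exposed to DMSO-dissolved compounds for 24 hr. Activation was read as luciferase luminescence.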
Potency means the concentration at half of the fitted maximal effect.

Chain of Nuclear receptor subfamily 1 group I member 2 (Rattus norvegicus) (Q9R1A7 whole entry, looked up): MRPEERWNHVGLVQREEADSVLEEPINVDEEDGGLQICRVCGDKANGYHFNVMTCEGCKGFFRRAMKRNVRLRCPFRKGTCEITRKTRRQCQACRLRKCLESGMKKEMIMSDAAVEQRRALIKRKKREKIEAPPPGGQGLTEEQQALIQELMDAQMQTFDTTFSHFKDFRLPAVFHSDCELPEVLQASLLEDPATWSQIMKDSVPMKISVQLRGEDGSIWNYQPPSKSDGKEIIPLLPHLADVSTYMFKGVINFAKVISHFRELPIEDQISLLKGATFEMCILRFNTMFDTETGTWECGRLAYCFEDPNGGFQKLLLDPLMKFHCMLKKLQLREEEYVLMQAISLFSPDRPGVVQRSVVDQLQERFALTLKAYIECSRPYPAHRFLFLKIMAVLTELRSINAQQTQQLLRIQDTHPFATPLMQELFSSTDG
Chain of Nuclear receptor subfamily 1 group I member 2 (Homo sapiens) (O75469 whole entry, looked up): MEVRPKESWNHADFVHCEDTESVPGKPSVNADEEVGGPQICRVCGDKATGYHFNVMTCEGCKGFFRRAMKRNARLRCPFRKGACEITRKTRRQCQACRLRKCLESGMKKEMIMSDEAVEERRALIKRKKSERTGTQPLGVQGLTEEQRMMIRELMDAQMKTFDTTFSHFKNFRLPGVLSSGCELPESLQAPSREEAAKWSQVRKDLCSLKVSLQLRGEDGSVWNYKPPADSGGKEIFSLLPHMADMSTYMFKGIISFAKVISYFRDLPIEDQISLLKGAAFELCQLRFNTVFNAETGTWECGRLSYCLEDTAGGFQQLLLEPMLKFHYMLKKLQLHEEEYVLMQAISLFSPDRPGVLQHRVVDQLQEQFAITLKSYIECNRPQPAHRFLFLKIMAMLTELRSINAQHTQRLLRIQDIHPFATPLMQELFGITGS
Chain of Thyrotropin-releasing hormone receptor (Homo sapiens) (P34981 whole entry, looked up): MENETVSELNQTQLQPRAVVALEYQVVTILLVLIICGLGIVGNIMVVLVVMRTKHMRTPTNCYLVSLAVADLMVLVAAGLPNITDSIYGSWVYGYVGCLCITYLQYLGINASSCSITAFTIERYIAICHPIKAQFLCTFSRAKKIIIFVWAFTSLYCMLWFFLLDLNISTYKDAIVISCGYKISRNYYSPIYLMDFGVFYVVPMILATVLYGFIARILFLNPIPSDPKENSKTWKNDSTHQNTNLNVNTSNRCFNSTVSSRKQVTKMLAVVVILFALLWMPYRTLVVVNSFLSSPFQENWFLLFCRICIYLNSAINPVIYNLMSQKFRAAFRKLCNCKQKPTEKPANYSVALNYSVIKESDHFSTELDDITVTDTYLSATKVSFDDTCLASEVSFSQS

Structure (SMILES)	Potency [1]	Potency [2]	Potency [3]	Potency [4]	Potency [5]	Potency [6]	Potency [7]	max activation [8]	Potency [9]	Potency [8]	Potency [10]
Cc1ccco1	inactive	inactive	inactive	inactive	inactive	inactive	inactive	–	–	–	–
CC(CCC(=O)O)C(=O)O (stereo not given)	inactive	inactive	inactive	inactive	inactive	inactive	inactive	–	–	–	–
O=C(Nc1cccc2c(=O)cc(-c3nn[nH]n3)oc12)c1ccc(OCCCCc2ccccc2)cc1	inactive	inactive	inactive	inactive	inactive	inactive	inactive	–	–	–	–
CC(=O)Nc1cc(S(=O)(=O)O)cc2cc(S(=O)(=O)O)c(N=Nc3ccccc3)c(O)c12	inactive	21.7 µM (active)	inactive	27.3 µM (active)	inactive	24.3 µM (active)	inactive	–	–	–	–
OCCOCC#CCOCCO	inactive	inactive	inactive	inactive	inactive	inactive	inactive	–	–	–	–
O=C(/C=C/c1ccccc1)OCCc1ccccc1	inactive	inactive	inactive	inactive	inactive	inactive	inactive	–	–	–	–
CC(=O)NC1(c2cccc(F)c2)CCN(CC[C@@]2(c3ccc(Cl)c(Cl)c3)CN(c3ccccc3)C(=O)CO2)CC1	inactive	34.5 µM (active)	48.7 µM (active)	34.5 µM (active)	48.7 µM (active)	48.7 µM (active)	19.4 µM (active)	–	–	–	–
Brc1cc(Br)c(Oc2cc(Br)c(Br)cc2Br)cc1Br	inactive	inactive	inactive	inactive	inactive	inactive	29.9 µM (active)	–	–	–	–
CCCCCC[C@@H](O)C/C=C\CCCCCCCC(=O)O	inactive	inactive	inactive	inactive	inactive	inactive	inactive	–	–	–	–
C[C@]12CC[C@@H]3c4ccc(O)cc4CC[C@H]3[C@@H]1CC[C@@H]2OC(=O)CCC1CCCC1	inactive	inactive	61.1 µM (active)	54.5 µM (active) and 29.8 µM (active)	43.3 µM (active)	inactive	21.7 µM (active) and 23.7 µM (active)	4.34% and -0.252%	inactive	–	–
CCCCCCCC/C=C\CCCCCCCCO	inactive	inactive	inactive	inactive	inactive	inactive	30.6 µM (active)	–	–	–	–
c1cc(N(CC2CO2)CC2CO2)ccc1Cc1ccc(N(CC2CO2)CC2CO2)cc1 (stereo not given)	inactive	54.5 µM (active)	inactive	54.5 µM (active)	inactive	61.1 µM (active)	27.3 µM (active)	–	–	–	–
CC(C)=CCC1C(=O)N(c2ccccc2)N(c2ccccc2)C1=O	inactive	inactive	inactive	inactive	inactive	inactive	29.8 µM (active)	–	5.01 µM (active)	28.2 µM (active)	–
CC(C)=CCC/C(C)=C/CC/C(C)=C/CCC(=O)OC/C=C(\C)CCC=C(C)C	inactive	inactive	inactive	inactive	inactive	inactive	inactive	–	–	–	–
CC(=O)[C@H]1[C@H](C#N)C[C@H]2[C@@H]3CC=C4C[C@@H](O)CC[C@]4(C)[C@H]3CC[C@@]21C	inactive	inactive	inactive	inactive	inactive	inactive	33.1 µM (active)	–	–	–	–
CC(=O)OCC[N+](C)(C)C	3.01 µM (active)	inactive	inactive	inactive	inactive	inactive	inactive	–	–	–	–
O=C(O)C[C@H](NC(=O)OCc1ccccc1)C(=O)O	inactive	inactive	inactive	inactive	inactive	inactive	inactive	–	–	–	–
CC(C)c1nc(CN(C)C(=O)N[C@H](C(=O)N[C@@H](Cc2ccccc2)C[C@H](O)[C@H](Cc2ccccc2)NC(=O)OCc2cncs2)C(C)C)cs1	inactive	9.44 µM (active)	inactive	23.7 µM (active)	inactive	21.1 µM (active)	5.96 µM (active)	–	–	–	–
C=C(C)[C@@H]1CCC2=CCC[C@@H](C)[C@]2(C)C1	inactive	inactive	inactive	inactive	inactive	inactive	38.6 µM (active)	–	–	–	–
CCc1ccccc1	inactive	inactive	inactive	inactive	inactive	inactive	inactive	–	–	–	–
CCCCCC[C@@H](O)C/C=C\CCCCCCCC(=O)OCC(O)CO (stereo not given in full)	inactive	inactive	inactive	inactive	inactive	inactive	34.4 µM (active)	–	–	–	–
C[C@H]1c2cccc(O)c2C(O)=C2C(=O)[C@]3(O)C(O)=C(C(N)=O)C(=O)[C@@H](N(C)C)[C@@H]3[C@@H](O)[C@@H]21	inactive	inactive	inactive	inactive	inactive	inactive	inactive	-4.08%	inactive	–	inactive
CCCCCCC(C)(C)C(=O)O	inactive	inactive	inactive	inactive	inactive	inactive	48.6 µM (active)	–	–	–	–
CC[N+](CC)(CCNC(=O)C(=O)NCC[N+](CC)(CC)Cc1ccccc1Cl)Cc1ccccc1Cl	inactive	inactive	inactive	inactive	inactive	inactive	inactive	-3.21%	inactive	–	inactive
CCCCCCCCN	inactive	inactive	inactive	inactive	inactive	inactive	27 µM (active)	–	–	–	–
NC(=O)c1ccncc1	inactive	inactive	inactive	inactive	inactive	inactive	inactive	–	–	–	–
O=C(O)CCc1nc(-c2ccccc2)c(-c2ccccc2)o1	inactive	inactive	inactive	inactive	inactive	–	–	-4.22%	inactive	–	inactive

Structure (SMILES)	Potency [1]	Potency [2]	Potency [3]	Potency [4]	Potency [5]	Potency [6]	Potency [7]	max activation [8]	Potency [9]	Potency [8]	Potency [10]
CCCCN1CCCC1C(=O)Nc1c(C)cc(C)cc1C (stereo not given)	inactive	inactive	inactive	inactive	inactive	inactive	–	14.6%	–	–	–
CN(C)CCN1C(=O)c2ccccc2N(C)c2ccccc21	inactive	inactive	inactive	inactive	inactive	inactive	–	5.5%	inactive	–	–
C=Cc1ccc(S(=O)(=O)O)cc1	inactive	inactive	inactive	–	inactive	inactive	38.6 µM (active)	-2.52%	inactive	–	inactive
CN1C(=O)N(c2ccccc2Br)Cc2cnc(Nc3ccc4c(c3)OCC(CO)O4)nc21 (stereo not given)	inactive	30.6 µM (active)	6.11 µM (active)	24.3 µM (active)	–	15.4 µM (active)	0.0154 µM (active)	–	–	–	–
O=C1CCCCCCCCCCOCCCCO1	inactive	inactive	inactive	inactive	–	inactive	inactive	–	–	–	–
CC(C)C(O)(c1ccc(OC(F)(F)F)cc1)c1cncnc1 (stereo not given)	inactive	inactive	–	inactive	inactive	inactive	–	–	–	–	–
CO[C@]1(NC(=O)CSC(F)F)C(=O)N2C(C(=O)O)=C(CSc3nnnn3CCO)CO[C@H]21	inactive	inactive	–	inactive	inactive	inactive	–	–	–	–	–
COc1cc(C(=O)NC2CCN(C)CC2)ccc1Nc1ncc2c(n1)N(C1CCCC1)CC(F)(F)C(=O)N2C	inactive	8.88 µM (active)	22.3 µM (active)	0.499 µM (active)	–	15.8 µM (active)	19.9 µM (active)	–	–	–	–
CO/N=C(/C(=O)N[C@@H]1C(=O)N2C(C(=O)O)=C(COC(N)=O)CS[C@H]12)c1ccco1	inactive	inactive	inactive	inactive	inactive	inactive	–	-0.884%	–	–	–
CC(CO)CO	inactive	inactive	–	inactive	inactive	inactive	inactive	–	–	–	–
O=C1c2ccccc2C(=O)C1c1nc2ccccc2c(Br)c1O	inactive	inactive	inactive	–	inactive	–	61.1 µM (active)	–	–	–	–
CCOC(=O)c1ccc(C#Cc2ccc3c(c2)C(C)(C)CCS3)nc1	inactive	inactive	inactive	inactive	inactive	inactive	33.5 µM (active)	–	inactive	10 µM (active)	inactive
CN1CCCC(n2nc(Cc3ccc(Cl)cc3)c3ccccc3c2=O)CC1 (stereo not given)	inactive	13.3 µM (active)	inactive	29.8 µM (active)	inactive	26.6 µM (active)	5.31 µM (active)	-1.86%	28.2 µM (active)	–	20 µM (active)
N#CCCN(CCO)CCO	inactive	inactive	–	inactive	inactive	inactive	inactive	–	–	–	–
COc1cc(N)c(Cl)cc1C(=O)NC1CCN(CCCOc2ccc(F)cc2)CC1OC (stereo not given)	inactive	29.8 µM (active)	inactive	–	inactive	–	inactive	-2.9%	–	–	inactive
O=C1C(=O)c2ccccc2C(O)=C1C1CCC(c2ccc(Cl)cc2)CC1 (stereo not given)	inactive	11.9 µM (active)	inactive	16.8 µM (active)	inactive	–	–	0.127%	2.51 µM (active)	–	inactive
CCCC(=O)C(=O)O	inactive	inactive	–	inactive	inactive	inactive	inactive	–	–	–	–
C[C@H]1C[C@H](O)c2ccsc2S1(=O)=O	inactive	inactive	inactive	–	inactive	inactive	inactive	–	–	–	–
COc1ncnc(NS(=O)(=O)c2ccc(N)cc2)c1OC	inactive	inactive	inactive	inactive	inactive	inactive	inactive	-3.86%	inactive	–	inactive
CCn1cc(C(=O)O)c(=O)c2cc(F)c(N3CCNCC3)cc21	inactive	inactive	inactive	–	inactive	inactive	inactive	7.46%	inactive	–	–
CCC1(CO)COCOC1	inactive	inactive	–	inactive	inactive	inactive	inactive	–	–	–	–
CC1(C)[C@@H](OC(=O)CCC(=O)O)CC[C@]2(C)[C@H]3C(=O)C=C4[C@@H]5C[C@@](C)(C(=O)O)CC[C@]5(C)CC[C@@]4(C)[C@]3(C)CC[C@@H]12	inactive	inactive	inactive	inactive	inactive	inactive	–	-0.478%	–	–	–
Oc1c(I)cc(I)c2cccnc12	inactive	inactive	inactive	–	inactive	inactive	–	–	–	–	–
CCOC(C)=O	inactive	inactive	inactive	inactive	inactive	–	inactive	-1.67%	inactive	–	inactive
CC(C)=CCC/C(C)=C/CC/C(C)=C/C(=O)OCC(=O)[C@@]1(O)CC[C@H]2[C@@H]3CCC4=CC(=O)C=C[C@]4(C)[C@H]3[C@@H](O)C[C@@]21C	inactive	inactive	inactive	18.8 µM (active)	inactive	–	1.88 µM (active)	–	–	–	–
CCOC(=O)c1ccc(OCCN2C[C@H](O)[C@@H](O)[C@H](O)[C@H]2CO)cc1	inactive	inactive	–	inactive	inactive	inactive	inactive	–	–	–	–
